Test systems include SR leukemia; RPMI-8226 leukemia; OVCAR-8 ovarian; OVCAR-5 ovarian; OVCAR-4 ovarian; SK-OV-3 ovarian; IGROV1 ovarian; OVCAR-3 ovarian; HS 578T breast; NCI/ADR-RES ovarian; T-47D breast; BT-549 breast; MDA-MB-435 melanoma; SW-620 colon; MCF7 breast; HCT-116 colon; HCC-2998 colon; KM12 colon.
Common to all, as to assay: NCI-60 one-dose screen, 48 h (100 = growth as untreated, 0 = no growth, -100 = all killed)
Common to all, as to settings: 10 µM unless noted

This is part of a sample that, as a whole, favours compounds with a hit. Of some 83,000 tested, about 20% had one in any assay.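 For each line, cells grew in 96-well plates with the test compound present at a single concentration for 48 hours.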 Values without a mark were called inactive. Calls of active or inactive are those of the source. How the source made its calls: active means growth percent below 10; inactive means the rest.

Consider `CC(=O)O[C@@H]1CCN2C(=O)N(C)c3ccccc3[C@@H]2C1`, for which the growth with SR leukemia is 93.3%; in the experiment on RPMI-8226 leukemia, 104%; with OVCAR-8 ovarian it was 109%; with OVCAR-5 ovarian, 96.5%; with OVCAR-4 ovarian it was 107%; in the experiment with SK-OV-3 ovarian it was 101%. Besides, the growth in the experiment on IGROV1 ovarian is 105%; in the experiment with OVCAR-3 ovarian, 122%; in the experiment on HS 578T breast, 116%; in the experiment on NCI/ADR-RES ovarian, 104%; in the experiment with T-47D breast it was 92.8%; with BT-549 breast, 108%. In addition, the growth in the experiment with MDA-MB-435 melanoma was 107%; in the experiment on SW-620 colon, 113%; in the experiment on MCF7 breast it was 94.6%; in the experiment with HCT-116 colon, 102%; in the experiment with HCC-2998 colon, 104%; with KM12 colon, 116%.
As to `CC1(C)NC2=C(C(Nc3cccnc3)N1)C(c1ccc([N+](=O)[O-])cc1)C(C(=O)c1ccc(N=[N+]=[N-])cc1)O2` (centres undefined), the growth in the experiment with SR leukemia is 102%; in the experiment with RPMI-8226 leukemia, 115%; with OVCAR-8 ovarian it was 101%; with OVCAR-5 ovarian it was 97.6%; in the experiment on OVCAR-4 ovarian it was 117%; in the experiment on SK-OV-3 ovarian, 108%. Further, the growth was 104% with IGROV1 ovarian; 110% in the experiment with OVCAR-3 ovarian; 102% with HS 578T breast; 109% in the experiment with NCI/ADR-RES ovarian; 102% with T-47D breast; 99.7% in the experiment on BT-549 breast. Further, the growth with MDA-MB-435 melanoma was 105%; with SW-620 colon, 104%; with MCF7 breast, 97.5%; in the experiment with HCT-116 colon it was 104%; with HCC-2998 colon it was 110%; in the experiment on KM12 colon, 105%.
`Cn1c(=O)c2c(ncn2CCC(=O)Nc2ccc(F)cc2)n(C)c1=O`: the growth with SR leukemia is 105%; in the experiment on RPMI-8226 leukemia it was 97.2%; with OVCAR-8 ovarian, 108%; with OVCAR-5 ovarian, 103%; with OVCAR-4 ovarian, 111%; with SK-OV-3 ovarian it was 85%. The growth with IGROV1 ovarian was 112%; in the experiment on OVCAR-3 ovarian it was 107%; in the experiment with HS 578T breast, 103%; in the experiment with NCI/ADR-RES ovarian, 106%; in the experiment with T-47D breast, 94.1%; in the experiment with BT-549 breast it was 90.3%. Also, the growth with MDA-MB-435 melanoma was 110%; in the experiment with SW-620 colon, 106%; in the experiment on MCF7 breast, 100%; in the experiment with HCT-116 colon it was 87.7%; in the experiment with HCC-2998 colon, 115%; in the experiment with KM12 colon, 103%.
`COc1cnc2c(c1)C(=O)c1c-2n(CCCN2CCN(CCO)CC2)c(=O)c2cc([N+](=O)[O-])ccc12`: the growth was -12.5% (active) with SR leukemia; 44.6% in the experiment on RPMI-8226 leukemia; 52.5% in the experiment with OVCAR-8 ovarian; 132% with OVCAR-5 ovarian; 79.4% in the experiment on OVCAR-4 ovarian; 54.8% in the experiment with SK-OV-3 ovarian. Moreover, the growth in the experiment with IGROV1 ovarian is 74.2%; with OVCAR-3 ovarian it was 84.4%; in the experiment with HS 578T breast, 84.9%; in the experiment on NCI/ADR-RES ovarian it was 111%; in the experiment with T-47D breast, 64.4%; with BT-549 breast it was 65.6%. In addition, the growth with MDA-MB-435 melanoma was 40.8%; with SW-620 colon, -48.8% (active); in the experiment on MCF7 breast it was -6.37% (active); in the experiment on HCT-116 colon it was -87.6% (active); in the experiment with HCC-2998 colon, 80%; in the experiment with KM12 colon, 32.4%.
In the case of `CCSc1sc(-c2ccc(C)cc2)nc1[P+](c1ccccc1)(c1ccccc1)c1ccccc1`, the growth in the experiment on SR leukemia is -17.9% (active); in the experiment with RPMI-8226 leukemia it was -33.9% (active); with OVCAR-8 ovarian, 1.31% (active); in the experiment with OVCAR-5 ovarian, 18.3%; in the experiment with OVCAR-4 ovarian, -4.21% (active); in the experiment on SK-OV-3 ovarian it was -23.1% (active). For the same compound, the growth in the experiment with IGROV1 ovarian was -8.55% (active); in the experiment with OVCAR-3 ovarian it was -12.7% (active); with HS 578T breast, -3.68% (active); in the experiment on NCI/ADR-RES ovarian, -5.4% (active); in the experiment with T-47D breast it was -22% (active); with BT-549 breast, -19.1% (active). For the same compound, the growth in the experiment with MDA-MB-435 melanoma was -26.8% (active); in the experiment with SW-620 colon, 4.99% (active); in the experiment on MCF7 breast it was -4.84% (active); in the experiment with HCT-116 colon, -20.9% (active); in the experiment with HCC-2998 colon it was -23.1% (active); in the experiment on KM12 colon it was -63.2% (active).
Consider `Cc1csc(-c2ccc3c(c2)COC3(CCCN(C)C)c2ccc(F)cc2)c1` (centres undefined), for which the growth in the experiment on SR leukemia is -3.41% (active); in the experiment with RPMI-8226 leukemia, -31.5% (active); in the experiment with OVCAR-8 ovarian, 39%; in the experiment with OVCAR-5 ovarian, 72.1%; in the experiment on OVCAR-4 ovarian, 45.9%; in the experiment with SK-OV-3 ovarian, -22.4% (active). Besides, the growth was 17.2% in the experiment with IGROV1 ovarian; 58.7% with OVCAR-3 ovarian; 47.7% with HS 578T breast; 78.6% with NCI/ADR-RES ovarian; -37.5% (active) with T-47D breast; 76.6% in the experiment on BT-549 breast. The growth was -30.3% (active) in the experiment with MDA-MB-435 melanoma; 22.7% with SW-620 colon; 17.1% with MCF7 breast; -26.7% (active) in the experiment on HCT-116 colon; -50.7% (active) with HCC-2998 colon; 14.4% in the experiment on KM12 colon.
As to `N#CC1=C(N)Oc2ccc3ccccc3c2C1c1ccccc1` (centres undefined), the growth in the experiment with SR leukemia was 25.1%; in the experiment with RPMI-8226 leukemia, 21.8%; in the experiment on OVCAR-8 ovarian, 49.8%; in the experiment on OVCAR-5 ovarian, 55.8%; in the experiment with OVCAR-4 ovarian it was 73.6%; with SK-OV-3 ovarian, 47.2%. In addition, the growth was 25.5% in the experiment with IGROV1 ovarian; 18.4% in the experiment on OVCAR-3 ovarian; 23.8% in the experiment with HS 578T breast; 8.41% (active) with NCI/ADR-RES ovarian; 40.8% in the experiment on T-47D breast; 19.8% in the experiment with BT-549 breast. In addition, the growth in the experiment on MDA-MB-435 melanoma is -21.6% (active); in the experiment on SW-620 colon, 28%; in the experiment on MCF7 breast it was 14.8%; in the experiment with HCT-116 colon, 19.4%; with HCC-2998 colon, 69.3%; in the experiment with KM12 colon it was 24.5%.
For the compound `NC1(N)C=CC2=C(C=C1)C1(N)C3=C(C=CC(N)(N)C=C3)N2C2(N)C3=C(C=CC(N)(N)C=C3)N1C1=C2C=CC(N)(N)C=C1`, the growth in the experiment with SR leukemia is 79.2%; in the experiment with RPMI-8226 leukemia it was 18.6%; in the experiment on OVCAR-8 ovarian, 90.5%; in the experiment with OVCAR-5 ovarian, 105%; in the experiment with OVCAR-4 ovarian, 90.7%; with SK-OV-3 ovarian it was 102%. Moreover, the growth with IGROV1 ovarian was 94.8%; with OVCAR-3 ovarian, 97.8%; with HS 578T breast, 81.6%; with NCI/ADR-RES ovarian it was 82.9%; with T-47D breast, 74.5%; in the experiment with BT-549 breast, 52.4%. The growth was 89.8% in the experiment with MDA-MB-435 melanoma; 95.4% in the experiment on SW-620 colon; 76.2% in the experiment on MCF7 breast; 90.2% with HCT-116 colon; 105% in the experiment with HCC-2998 colon; 93.6% in the experiment on KM12 colon.

The values above are taken from PubChem BioAssay (NCI).
